Assay outcomes: PubChem BioAssay, National Center for Advancing Translational Sciences (NCATS)
FMDV inh: foot and mouth disease virus antiviral activity; FMDV antiviral cell-based qHTS; Potency, µM (top dose mostly 57.9 µM), without a hit: top-dose activity change, negative = inhibition, actives largely listed as inhibitors; 410,000 tested, 1.2% active; AID 1159524; calls by dose curve; tested in HEK293T cells; also: read-out not given here; potency is read from the fitted curve at half-maximal effect; % is scaled to controls: 0 for no effect and ±100 for the full control effect; nearly all actives have a fitted effect of over 45% in size
Shiga inhibitor: Shiga toxin inhibition; 290,000 tested, 9.2% active; inhibition, % at 38.7 µM; Vero cells, Shiga toxin protein synthesis inhibition reporter; in the data active = inhibition mostly above about 28%, no sharp cut-off; inactive = mostly below about 43%; also: 0% is about no effect
Sm TGR block: inhibitors of Schistosoma mansoni thioredoxin glutathione reductase. Q962Y6. purified TGR, DTNB reduction, TNB absorbance 405 nm. Potency, µM (highest dose often 114 µM), without a hit: at the top dose activity change, negative = inhibition, most hits filed as inhibitors. 360,000 tested, 3% active. AID 485364; active = well fitted inhibition curve with a large enough effect; inconclusive = small, poorly fitted or top-dose-only effect; inactive = no such curve, though single readings can be large or run the other way; also: potency is read from the fitted curve at half-maximal effect; % is scaled to controls: 0 for no effect and ±100 for the full control effect; nearly all actives have a fitted effect of over 60% in size
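Kinetic colorimetric format: TGR-catalysed, NADPH-driven DTNB reduction monitored via TNB absorbance. Enzyme dispensed at 20 nM; compound exposure 15 min at room temperature before reaction start.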
CHX counter: counter-screen for Shiga toxin inhibitors: cycloheximide protein synthesis inhibition | max response, % | 300,000 tested, 12% active | cell reporter, cycloheximide protein synthesis inhibition counterscreen; in the data active = max response mostly above about 13%, no sharp cut-off; inactive = mostly below about 14%; also: read at 38.3 µM for the half of the compounds with a filed dose; 0% is about no effect
The depositor's hits bear a star; ? = inconclusive; . = not tested or not shown. Compounds with a hit are over-represented: about 12% of the library has one in this group of screens.

SMILES | FMDV inh | Shiga inhibitor | Sm TGR block | CHX counter
CCn1cc(C(=O)NCc2ccco2)c(=O)c2cc(F)c(N3CCN(C(=O)c4ccco4)CC3)cc21 | ? | -1 | 20µM* | 0
Cc1ccc(C(=O)O)cc1NC(=S)NC(=O)c1ccc([N+](=O)[O-])c(C)c1 | -5% | 40 | 20µM* | -4
Cc1cc(C)cc(-n2c(SCC(=O)N3CCc4ccccc43)nc3c([nH]c4ccccc43)c2=O)c1 | -7% | . | 3% | .
Cc1oc(-c2ccccc2F)nc1CS(=O)CC(=O)NC(C)C (stereo not given) | 15% | . | 14µM* | .
COc1ccc(-c2cn3nc(SCC(=O)NCC4CCCO4)ccc3n2)cc1 (stereo not given) | 3% | 61* | -23% | 26*
O=C(Nc1ccc(Cl)cn1)C1COc2ccccc2O1 (stereo not given) | 17% | 51* | 7% | 29*
CC1CCN(C(=O)Cn2nnc(-c3cccs3)n2)CC1 | 65% | 68* | -1% | 39*
Cc1nc(-c2ccc(C(=O)Nc3cc(S(N)(=O)=O)ccc3C)cc2)cs1 | 33% | 56* | 10% | 14*
CN1C[C@@H](CO)C=C2c3cccc4[nH]cc(c34)CC21 (stereo not given in full) | . | -4 | . | -8
Cn1c(/C=C/c2cccc(Br)c2)nc2ccccc2c1=O | 9% | 80* | 32% | 46*
Cc1nc(-c2cccc(NC(=O)Nc3ccc([N+](=O)[O-])cc3)c2)no1 | 14µM* | . | 8% | .
CC(C)CCOc1ccc(/C=N/N2C(=O)CSC2=S)cc1 | -1% | -13 | -13% | -3
O=C(O)c1nn(CCOc2ccccc2F)c(=O)c2ccccc12 | -10% | 26 | 3% | 12*
COc1ccc(-c2c3c(cc4ncn(Cc5ccccc5)c24)COC3=O)cc1 | -10% | . | 32µM* | .
CCCS(=O)(=O)NCCc1sc2nc(-c3ccc(Cl)cc3)nn2c1C | -16% | . | -4% | .
O=C(CCC(=O)Nc1ccccc1)N/N=C/c1ccc2c(c1)OCO2 | 27% | 71* | 4% | 40*
CC(/C=N/NC(=O)c1ccc2nc(C)[nH]c2c1)=C\c1ccccc1 | 4% | 16 | -7% | 14
CC(=O)Nc1ccccc1OCCOc1ccc(Br)cc1 | 0% | 17 | 5% | 5
O=C(O)CCc1ccc(-c2ccccc2)n1CC(=O)O | 5% | -3 | 35µM* | -2
CC(/C=N\NC(=O)c1ccc2c(c1)OCO2)c1ccccc1 (stereo not given) | 7% | 46* | -8% | 27*
COC(=O)CCCCCc1ccc(C(C)=O)s1 | -2% | 11 | -8% | 12*
Cc1cc(NCc2ccccn2)n2ncc(-c3ccccc3)c2n1 | 1% | 70* | 14% | 44*
Cc1nnsc1SCCNC(=O)c1c(F)cccc1F | -10% | -4 | 1% | 4
Cc1ccc(NC(=O)n2ncc3c(C)cccc32)cc1F | 35% | 106* | 41% | 72*
CCN(c1ccccc1)c1nnc(NC(=O)Nc2ccc(Br)cc2F)s1 | -12% | . | 1% | .
SMILES | FMDV inh | Shiga inhibitor | Sm TGR block | CHX counter
COc1cccc(CNc2ccc(F)c([N+](=O)[O-])c2)c1O | -9% | 47* | 2% | 30*
CN1C(=O)NC(c2ccc(O)cc2)C(C(=O)c2cccs2)C1(O)C(F)(F)F (stereo not given) | 0% | 111* | ? | 34
Cc1cc(C)cc(OCC(=O)NC(Cc2c[nH]c3ccccc23)C(=O)O)c1 (stereo not given) | 4% | . | 1% | .
O=C(O)CCc1ncc(C(F)(F)F)cc1Cl | 3% | -6 | -12% | -2
CN(C)c1ccc(-c2nc(-c3ccccn3)no2)cc1[N+](=O)[O-] | -69% | . | -15% | .
CCOC(=O)C1=C(C)NC(=O)NC1c1ccc(-c2ccc(F)cc2)o1 (stereo not given) | -20% | -17 | 25µM* | -2
Cc1cc(C(=O)OCC(=O)N2c3ccccc3CC2C)c(C)o1 (stereo not given) | 7% | 36* | 25µM* | 12
COc1ccc(N2CCN(c3c4c(nc5nncn35)CCC4)CC2)cc1 | ? | . | 0% | .
CSc1nsc(N/N=C/c2ccc3c(c2)OCO3)c1C#N | 70% | 84* | 67% | 41*
Cc1ccccc1NC(=O)CN1C(=O)CCn2nc(-c3cccn3C)cc21 | -14% | . | -18% | .
CCN(Cc1ccccc1)C(=O)CCCOc1ccccc1 | 41% | 77* | -7% | 26*
CCOC(=O)CC(=O)CSc1nc2ccc(C)cc2cc1C#N | . | 107* | -4% | 37*
CCOc1ccc(OCCn2nnc3ccccc3c2=O)cc1 | 72% | 59* | -7% | 37*
NC(=O)c1ccc(NC(=O)C2CCCO2)cc1 (stereo not given) | -3% | -11 | -31% | -4
O=C(CSCc1ccccc1)Nc1cccc(F)c1 | 84% | 77* | 6% | 38*
O=C(NC(=S)Nc1ccc2[nH]c(=O)[nH]c2c1)c1cccc(F)c1 | 2% | -9 | 2.8µM* | -8
O=C(NCc1cccc(Cl)c1)c1cnc(N2CCCCC2)c2ccccc12 | 14% | . | -3% | .
O=[N+]([O-])c1ccc(NN=C2CCCCC2)c([N+](=O)[O-])c1 | -11% | . | . | .
c1ccc2c(N3CCNCC3)nsc2c1 | 2% | 8 | -22% | 16*
Brc1ccc(-c2nnc(-c3cccnc3)o2)cc1 | 27% | . | . | .
COc1cc(C(=O)N2CCC(c3nc4ccccc4o3)CC2)cc(OC)c1OC | -21% | . | 4% | .
Nc1ncnc(N)c1N=Nc1ccccc1 | -22% | -10 | -13% | 0
COc1ccc(OC)c(CN2CCOc3ccc(C(O)c4cccnc4)cc3C2)c1 (stereo not given) | -4% | . | . | .
CCOC(=O)c1[nH]c2ccccc2c1NC(=O)c1ccccc1F | -14% | . | -4% | .
COc1cccc(/C=N/Nc2nnc(C)n2N)c1O | -5% | 19 | -1% | 17
SMILES | FMDV inh | Shiga inhibitor | Sm TGR block | CHX counter
COc1cc(C(=O)Oc2ccccc2/C=N/NC(=O)c2ccc(C)cc2)cc(OC)c1OC | 21% | 118* | 8% | 87*
O=C(NCCO)c1nc2ccccc2s1 | 59% | 37* | -2% | 17
COc1ccc(C)cc1S(=O)(=O)Nc1ccc2c(c1)OCCO2 | 86% | . | 7% | 2
COc1cc(OC)cc(C(=O)NCc2ccc3c(c2)CCN3C(=O)c2ccccc2)c1 | -5% | . | 10% | .
COc1ccc(C(=O)Nc2ccc3c(c2)N(C2CCCC2)C(=O)c2ccccc2S3)cc1OC | 0% | . | 7% | .
CCOc1ccc(N2CC(C(=O)Nc3ccc4c(c3)OCCO4)CC2=O)cc1 (stereo not given) | ? | 62* | -2% | 50*
Cc1cccc(N2C(=O)CC(N3CCN(Cc4ccc(Cl)cc4)CC3)C2=O)c1 (stereo not given) | -13% | -11 | 45µM* | -3
Cc1ccc(Nc2nc3nonc3[nH]c2=O)cc1 | 33% | 58* | -36% | 27*
COc1cccc(NC(=S)NCCc2ccccn2)c1 | 67% | 39* | -9% | 27*
Cc1ccc(NC(=O)C(NCc2ccccn2)c2ccccc2)cc1 (stereo not given) | 60% | 101* | -11% | 37*
Cc1cccc(NC(=O)C2C3CCCCC32)c1 (stereo not given) | 46% | 25* | -20% | 32*
